# Screens deposited in PubChem by National Center for Advancing Translational Sciences (NCATS).
# ELG1 DNA repair: inhibitors of ELG1-dependent DNA repair in HEK293T cells; HEK293T ELG1-luciferase reporter, luminescence, 16 h; DNA damage induced by 5-fluorouridine; Potency, µM (doses to about 46.1 µM), inactives show at the highest dose activity change, negative = inhibition, usual class: inhibitors; actives 2.3% (n = 330,000); note: % is set by controls: 0 for no effect and ±100 for the full control effect; nearly all actives have a fitted effect of over 55% in size
#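 5-Fluorouridine DNA damage + compound/DMSO, 2,000 cells/well, 16 h, 37 °C/5% CO2. ONE-Glo, 30 min RT, luminescence. Readout = decrease in reporter signal.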
# SMN2 splice up: increases expression of the SMN2 splice variant | HEK293 SMN2-luciferase splicing reporter, luminescence, 30-36 h | Potency, µM (series often up to 46.1 µM), for the others: at the top dose activity change, positive = activation, hits mostly activators | actives 2.8% (n = 210,000); note: % of control where 0% means no effect; nearly all actives have a fitted effect of over 55% in size
#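 qHTS luciferase splicing reporter: luminescence rises when SMN2 exon 7 is included in transfected HEK293 cells. Compound exposure lasted 30-36 h at 37C, with 4.5 mM final sodium butyrate as control, followed by a ONE-Glo read.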
# Rab9 prom act: activators of Rab9 promoter; Huh7 Rab9 promoter-luciferase reporter, luminescence, 24 h; Potency, µM (series often up to 9.22 µM), for inactives: at the highest dose activation, negative = inhibition, actives largely listed as activators; AID 485297; actives 2.8% (n = 320,000); note: % of control where 0% means no effect; nearly all actives have a fitted effect of over 60% in size
#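 Huh7 cells stably carrying a Rab9 promoter-luciferase reporter, 1500 cells per well in OP-MEM I with 10% FBS, treated with compound 24 hours at 37C. Luciferase activity read by luminescence after 10 minutes with Amplite reagent.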
# FLuc counter: inhibits or activates purified firefly luciferase, miR-21 counter-screen. P08659. purified FLuc, Km substrates, luminescence inhibition. Potency, µM (top dose mostly 57.5 µM), without a hit: at the highest dose activity change, negative = inhibition, usual class: inhibitors. actives 6.9% (n = 360,000). AID 588342;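 note: plate controls were vehicle for no effect and reference inhibitor for full effect; nearly all actives have a fitted effect of over 55% in size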
# Target sequence (P08659 whole entry, looked up): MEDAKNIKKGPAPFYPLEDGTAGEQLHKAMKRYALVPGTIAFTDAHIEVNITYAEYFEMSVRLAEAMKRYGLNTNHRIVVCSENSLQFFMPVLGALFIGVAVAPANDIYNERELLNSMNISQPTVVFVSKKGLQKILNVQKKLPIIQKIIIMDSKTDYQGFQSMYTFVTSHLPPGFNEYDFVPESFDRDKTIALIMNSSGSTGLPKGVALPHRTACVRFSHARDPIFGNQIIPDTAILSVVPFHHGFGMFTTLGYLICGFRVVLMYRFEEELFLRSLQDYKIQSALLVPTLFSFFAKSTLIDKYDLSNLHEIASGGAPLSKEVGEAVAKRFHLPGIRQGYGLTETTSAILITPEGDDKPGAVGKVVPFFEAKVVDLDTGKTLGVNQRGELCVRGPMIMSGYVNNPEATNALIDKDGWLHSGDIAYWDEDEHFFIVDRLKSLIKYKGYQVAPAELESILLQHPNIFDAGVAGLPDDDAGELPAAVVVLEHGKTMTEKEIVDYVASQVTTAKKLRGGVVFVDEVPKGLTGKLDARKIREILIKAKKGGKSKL
#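 Biochemical qHTS of compounds, final roughly 60 µM downward over six points, against 10 nM purified firefly luciferase using Km concentrations of substrates (10 uM D-luciferin, 10 uM ATP) in Tris acetate pH 7.5 buffer; luminescence output.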
# NPC1 promoter act: activators of NPC1 promoter. Huh7 NPC1 promoter luciferase reporter, 24 h. Potency, µM (titrated, usually from 9.22 µM), for the others: at the highest dose activation, usual class: activators. actives 2.4% (n = 320,000). AID 485313; note: % of control where 0% means no effect; nearly all actives have a fitted effect of over 60% in size
#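 Stable NPC1-promoter luciferase Huh7 line; cpd (DMSO) 24 h, 37 °C, 5% CO2; Amplite luciferase reagent 10 min RT; luminescence readout. qHTS format.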
# ELG1 genotox: inducers of genotoxicity in HEK293T ELG1-luciferase cells; HEK293T ELG1-luciferase reporter, luminescence, 16 h; Potency, µM (titrated, usually from 46 µM), without a hit: at the highest dose activity change, positive = activation, hits mostly activators; actives 1.3% (n = 330,000); AID 504466; note: % of control where 0% means no effect; nearly all actives have a fitted effect of over 60% in size
#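 HEK293T cells expressing luciferase-tagged ELG1 were treated with compound or DMSO for 16 hr at 37°C. Luciferase activity was then read after 30 min with ONE-Glo at room temperature; rising signal flags genetic stress.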
# * marks the source's active call; other numbers are inactive results; ? = inconclusive; · = not tested or not shown; [ ] = remark or other dose. The list is not random: actives were taken first. Their share in the collection is about 9.2%. Calls come from the whole dose curve; as a rule, active = well fitted curve in the direction sought with a large enough effect; inconclusive = small, poorly fitted or top-dose-only effect, or another doubt; inactive = no such curve, though single readings can be large; an effect the other way counts as inactive or inconclusive. Potency is the fitted concentration of half-maximal effect.
SMILES,ELG1 DNA repair,SMN2 splice up,Rab9 prom act,FLuc counter,NPC1 promoter act,ELG1 genotox
CCOC(=O)c1ccc(NC(=O)Nc2ccc(OC)c(OC)c2)cc1,?,-4%,-3%,?,1%,-13%
O=C(O)c1ccccc1OCc1nc2ccccc2s1,?,·,11%,3.8µM*,?,?
O=C(Nc1ccc(Br)cc1F)N1CCC2(CC1)Oc1ccccc1C(=O)N2Cc1ccccc1F,·,7%,·,-1%,·,·
Cc1nc(SCC(=O)Nc2ccccc2C)cc(-c2ccccc2)n1,·,·,·,-6%,·,·
Cc1ccc(C)c(Nc2nn3c(=O)c4cc5c(cc4nc3s2)OCO5)c1,·,16%,·,?,·,·
CCOc1ccc(OCc2ccc(C(=O)N3N=C(C(F)F)CC3(O)C(F)F)o2)cc1 (stereo not drawn),0%,?,4µM*,-1%,28%,2%
Cc1ccc(C)c(/C=N/Nc2nc3ccccc3c(=O)n2O)c1,19%,·,2%,13µM*,6%,4%
COCCNC(=S)Nc1ccc(Cl)c(Cl)c1,-3%,?,-1%,-2%,2%,-2%
CCN(CC)c1ccc(NC(=O)Nc2ccccc2C(F)(F)F)cc1,?,7%,3.2µM*,-19%,?,0%
O=S(=O)(/N=C(/Nc1nccs1)c1ccc(F)cc1)c1ccccc1,-8%,·,·,·,·,0%
O=C1c2ccccc2C(=O)N1CCOc1ccccc1Br,?,·,?,24µM*,28%,?
CCC(C)(C)n1nnnc1C(c1ccccc1)N1CCN(Cc2ccccc2)CC1 (stereo not drawn),8%,·,-5%,1%,-8%,-3%
c1ccc(-c2cc3nccc(-c4ccccn4)n3n2)cc1,?,·,2.2µM*,9.5µM*,2.5µM*,?
Nc1c(C(=O)O)sc2nc3c(cc12)CCCC3,14%,·,11%,?,11%,2%
O=C1C(=Cc2ccco2)C(=O)c2ccccc21,?,8%,1%,13µM*,8%,2%
COc1cc2c(C(=O)N3CCN(c4cccc(C)c4)C(C)C3)cn(CC(C)C)c(=O)c2cc1OC (stereo not drawn),·,-13%,·,3%,·,·
Cc1cc(NC(=O)Nc2nc3c(s2)CCCCCC3)ccc1Br,·,·,·,0%,·,·
CCOc1cc(/C=N/Nc2nc3ccccc3[nH]2)cc(Br)c1OCC(=O)N(C)C,23µM*,-82%,0%,24µM*,0%,-15%
CC(=O)Nc1ccc(NC(=O)COc2cc(C)cc3oc(=O)cc(C)c23)cc1,-2%,·,-1%,0%,-3%,4%
COCCSc1nnc(NC(=O)CSc2ccccc2)s1,0%,5%,12%,-5%,9%,3%
Cc1ccc(S(=O)(=O)c2ncccc2N)cc1,-6%,·,-2%[1.84 µM],-1%,-12%,2%
CCc1ccc(Sc2cc(C(=O)NCCCN3CCCC(C)C3)c3ccccc3n2)cc1 (stereo not drawn),·,·,·,-1%,·,·
Cc1ccc(NC(=O)C2=CC=CN3CCS(=O)(=O)N=C23)cc1,?,·,2%,?,9%,12%
Cc1[nH]nc(Nc2ccc(Br)cc2)c1[N+](=O)[O-],?,·,3.2µM*,9.5µM*,2.8µM*,?
COC(=O)c1sccc1S(=O)(=O)N1CCN(c2cc(Cl)ccc2C)CC1,·,·,·,2%,·,·
SMILES,ELG1 DNA repair,SMN2 splice up,Rab9 prom act,FLuc counter,NPC1 promoter act,ELG1 genotox
Cc1nnc2ccc(-c3ccc(NS(=O)(=O)c4ccccc4[N+](=O)[O-])cc3)nn12,?,·,-9%,4%,-8%,?
Nc1nc2nn(-c3ccccc3)nc2c(=O)[nH]1,?,·,2.8µM*,4.8µM*,2µM*,?
CCN(CC)S(=O)(=O)N1CCC(C(=O)NCc2ccc(C)cc2)CC1,23%,3%,6%,-2%,0%,-1%
O=C(CSc1nnc2scc(-c3ccccc3)n12)Nc1nsc(-c2ccccc2)n1,9.2µM*,-66%,-7%,9%,1%,-27%
O=C(Nc1nccs1)c1ccc(F)c(S(=O)(=O)N2CCOCC2)c1,-29%,·,-1%,-2%,1%,-10%
COc1ccccc1/C=C/C(=O)N1CCC(c2ccccc2)C1 (stereo not drawn),?,13µM*,?,9.5µM*,?,?
Cc1ccccc1COC(=O)c1nn(-c2ccccc2)nc1N,-5%,10%,1%,?,1%,9%
Cc1ccc(C(=O)COC(=O)c2cccc([N+](=O)[O-])c2)s1,?,·,7%,4.8µM*,11%,10%
CCc1ccc(C2CC(=O)Nc3c2c(=O)n(C)c2ncnn32)cc1 (stereo not drawn),·,-14%,·,-7%,·,·
Cc1nn(CCC(=O)NCc2cccc(Br)c2)c(=O)c2nn(-c3ccccc3)c(C)c12,·,·,·,-8%,·,·
Cc1cc(C)c(C(=O)N(CCN(C)C)CC2CCCN(Cc3ccccc3F)C2)o1 (stereo not drawn),5%,·,-4%,5%,-2%,-1%
Fc1cc(F)cc(NC(=S)N2CCC(c3ccccc3)C2)c1 (stereo not drawn),?,13µM*,3.5µM*,?,?,?
COc1ccc(OCc2nc(-c3ccc(OC)c(OC)c3)no2)cc1,·,-14%,·,-16%,·,·
O=C(Nc1ccc(Cl)c(S(=O)(=O)N2CCOCC2)c1)c1ccc2c(c1)OCCO2,23µM*,-53%,4%,27µM*,-1%,-17%
CC(C)(O)c1cc(=O)sc2nc3ccccc3n12,?,14µM*,0.56µM*,9.5µM*,3.5µM*,?
COc1cc(/C=C/[N+](=O)[O-])ccc1OCc1cccc(C(=O)O)c1,?,1.3µM*,1.3µM*,0.21µM*,1µM*,?
O=S(=O)(c1ccc2nc(-c3ccco3)c(-c3ccco3)nc2c1)N1CCOCC1,16µM*,-17%,5%,?,0%,-6%
O=C(NN1C(=O)/C(=C/C=C/c2ccco2)SC1=S)c1ccncc1,0%,·,3%,21µM*,-3%,0%
CCCn1c(NC(=O)c2ccc(C)cc2)nc2ccccc21,?,?,30%,-15%,19%,?
CC(C)(C)C(=O)Nc1nnc(SCC(=O)Nc2ccc3c(c2)OCO3)s1,-17%,-9%,-6%,4%,-3%,0%
